In the supplement of paper PMC6555819:

What was measured:
Test in all cases: PBM binding z-score (relative to random genomic background probes); higher = stronger binding; sequences stand for … in GC…GCGATTGACAGCGTAGAATGAAGG
[1] = system: PPARg:RXRa DBDmut IVT, anti-RXR (DBD mutation: RXRa K156A/R161A, NR concentration 270 nM, RXRa partner concentration 90 nM)
Procedure, shortened: (§1)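 On custom Agilent 4×180K arrays, double-stranded probes with 34-nt variable regions carried direct-repeat seeds, single-nucleotide variants, half-site ablations or random human genomic background. Ligand-free nuclear receptor dimers were applied for 1 h, and binding was read with antibodies against each partner (one per run). Binding z-scores come from regression-normalized fluorescence, with the random background probes as reference.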

[2] = system: PPARg:RXRa IVT, anti-PPARg (NR concentration 270 nM, RXRa partner concentration 90 nM)
Procedure, shortened: as §1

[3] = system: PPARg DBDmut:RXRa IVT, anti-PPARg (DBD mutation: PPARg1 K132A/R137A, NR concentration 270 nM, RXRa partner concentration 90 nM)
Procedure, shortened: as §1

[4] = system: PPARg DBDmut IVT, anti-PPARg (DBD mutation: PPARg1 K132A/R137A, NR concentration 270 nM)
Procedure, shortened: as §1

[5] = system: PPARg homodimer (NR concentration 180 nM)
Procedure, shortened: as §1

[6] = system: PXR:RXRa (NR concentration 270 nM, RXRa partner concentration 90 nM)
Procedure, shortened: as §1

[7] = system: PXR homodimer (NR concentration 270 nM)
Procedure, shortened: as §1

[8] = system: RARa:RXR (NR concentration 270 nM, RXRa partner concentration 90 nM)
Procedure, shortened: as §1

[9] = system: RARa homodimer (NR concentration 270 nM)
Procedure, shortened: as §1

[10] = system: RARb:RXRa (NR concentration 270 nM, RXRa partner concentration 90 nM)
Procedure, shortened: as §1

[11] = system: RARb homodimer (NR concentration 270 nM)
Procedure, shortened: as §1

[12] = system: RARg:RXRa (NR concentration 270 nM, RXRa partner concentration 90 nM)
Procedure, shortened: as §1

[13] = system: RARg homodimer (NR concentration 270 nM)
Procedure, shortened: as §1

[14] = system: RXRa DBDmut IVT, anti-RXR (DBD mutation: RXRa K156A/R161A, NR concentration 90 nM)
Procedure, shortened: as §1

[15] = system: RXRa homodimer (NR concentration 180 nM)
Procedure, shortened: as §1

[16] = system: THRa:RXRa (NR concentration 90 nM, RXRa partner concentration 90 nM)
Procedure, shortened: as §1

[17] = system: THRa homodimer (NR concentration 90 nM)
Procedure, shortened: as §1

[18] = system: VDR homodimer (NR concentration 270 nM)
Procedure, shortened: as §1

| Sequence | PBM binding z-score [1] | PBM binding z-score [2] | PBM binding z-score [3] | PBM binding z-score [4] | PBM binding z-score [5] | PBM binding z-score [6] | PBM binding z-score [7] | PBM binding z-score [8] | PBM binding z-score [9] | PBM binding z-score [10] | PBM binding z-score [11] | PBM binding z-score [12] | PBM binding z-score [13] | PBM binding z-score [14] | PBM binding z-score [15] | PBM binding z-score [16] | PBM binding z-score [17] | PBM binding z-score [18] |
| --- | --- | --- | --- | --- | --- | --- | --- | --- | --- | --- | --- | --- | --- | --- | --- | --- | --- | --- |
| ATCTCTAGGTAATGATAGTTCAGTGAATGCAAAT | 2.25 | 2.17 | 1.1 | 1.74 | 1.21 | 1.12 | 0.747 | 0.583 | 0.965 | 0.694 | 0.921 | 0.493 | 0.864 | 0.246 | 0.462 | 0.79 | 0.35 | 0.644 |
| TCATATAGGAAAATGCTAGGTGAAAGTCCGATCT | 2.71 | 0.68 | 0.369 | 0.466 | 0.42 | 0.59 | 0.397 | 0.636 | 1.22 | 0.176 | 0.42 | 0.204 | 0.133 | 1.41 | 0.778 | 0.612 | 0.548 | 0.37 |
| CCGACTGGTGCAGAAAGGTTACCATACCATCCGG | -0.779 | -0.294 | -0.872 | -1.11 | 1.03 | 1 | 0.0978 | 1.65 | -0.557 | 1.43 | 1.73 | 1.16 | 0.812 | -0.6 | 1.61 | 0.935 | -0.35 | -0.229 |
| ACCTCTAGGTAACCAAGTTCAGTGAATGCCGAAC | 3.87 | 2.09 | 0.112 | 0.237 | -0.00896 | 1.65 | 1.47 | 0.453 | -0.355 | 0.936 | 1.28 | 0.433 | 0.365 | 0.736 | 0.358 | 1.25 | 0.385 | 2.26 |
| GATACAGGGTCAGGTAGAGGCCAGAGTATGGAAA | 0.739 | 2.45 | 0.9 | 0.631 | 2.28 | 2.96 | 0.741 | 3.47 | 1.29 | 4 | 3.48 | 6.43 | 4.46 | 0.77 | 4.13 | 3.18 | 0.846 | 1.25 |
| CAAACTAGGTCACGGAAGGTCAAAGTCGAATGAC | 8.57 | 8.97 | 6.9 | 4.23 | 7.08 | 6.99 | 2.28 | 6.84 | 3.11 | 5.29 | 5.47 | 7.13 | 7.4 | 2.45 | 7.3 | 5.24 | 2.79 | 3.53 |
| TGAATGAGGTTAAAGAGCAGGGAACGTGGCGTCG | 2.26 | 3.24 | -0.099 | -0.275 | 0.719 | 1.53 | -0.274 | 2.52 | 0.12 | 1.94 | 0.754 | 2.13 | 1.34 | 1.01 | 3.19 | 2.39 | 0.467 | 0.665 |
| ACTATTAATTGAGACGAGGGCAACCGATAGGTTG | 0.0464 | 0.914 | 1.03 | 1.13 | 2.25 | 0.755 | 1.25 | 0.914 | 1.68 | 1.01 | 1.56 | 0.73 | 0.967 | 0.688 | 0.753 | 1.33 | 1.03 | 1.64 |
| ATCGAAAGGTCTTGAGGTGAGTATACAGAAAGGC | -0.431 | 1.56 | 0.61 | 0.602 | 0.325 | 0.409 | -0.368 | 1.43 | 0.103 | 2.13 | 1.41 | 1.77 | 1.87 | -0.483 | 1.48 | 2.34 | 1.21 | -0.0653 |
| ACTATTCGTTGACTTAGGGCAACCGATACGACGC | -0.214 | 0.623 | 1.11 | 1.54 | 0.718 | 0.152 | 0.211 | 0.392 | 0.76 | 0.866 | 0.887 | 0.792 | 0.996 | 0.445 | 0.633 | 0.912 | 0.963 | 0.261 |
| TAGCCTAGGTCAGATCGTGCCAGTATACGCTATA | 0.562 | 1.66 | 0.149 | -0.175 | -0.159 | 0.82 | -0.569 | 1.23 | -0.542 | 3.18 | 2.22 | 2.83 | 3.28 | -0.193 | 1.33 | 2.46 | 0.0586 | -0.325 |
| CCTTAAGGGTCACTCCAGGTTATAGCATCGGAGT | 3.17 | 4.07 | 0.0681 | 0.102 | 2.47 | 5.59 | 0.47 | 4.49 | 0.956 | 4.97 | 4.32 | 5.98 | 6.35 | 3.27 | 6.02 | 5.09 | 0.592 | 2.55 |
| CCTACTTGGCCAAGGTCATTGATCAGTCAAAGCA | 1.37 | 2.08 | -0.0462 | -0.266 | 2.44 | 3.9 | 1.45 | 3.57 | 1.49 | 3.49 | 3.78 | 4.01 | 3.47 | 2.56 | 3.83 | 3.82 | 3.07 | 3.62 |
| CGTCAAAGTTCAAGGTAACGTACCAGAAAGCAGC | 0.681 | 2.41 | 0.882 | 0.599 | 4.5 | 4.28 | 3.52 | 3.57 | 2.48 | 5.12 | 3.97 | 5.35 | 6.14 | 4.5 | 4.54 | 3.12 | 1.39 | 3.21 |
| GTAACAAGGTGAATAGGTCGTTGATGAGTAGGCG | 3.26 | 3.65 | 0.827 | 0.585 | 1.61 | 1.02 | 0.451 | 2.04 | 0.797 | 2.06 | 1.9 | 2.74 | 1.68 | 0.149 | 2.29 | 2.06 | 0.594 | 0.415 |
| CAAACTAGGTTACAGAGGTCAAAGTCCGTGCGTA | 7.75 | 7.64 | 1.98 | 1.29 | 4.38 | 6.32 | 7.32 | 7.03 | 2.06 | 4.44 | 4.97 | 6.01 | 5.51 | 2.53 | 7.1 | 4.14 | 2.24 | 5.09 |
